The structures appear in SMILES notation. About 3,300 (8.5%) of roughly 39,000 compounds were called active. For the sample, actives were picked, then their nearest neighbours and some compounds at random.

The test system of the test is HepG2. Description: cytotoxicity call (relative viability < 0.9). Conditions: 10 µM.
Regarding `CC(=O)NCCCC[C@@H]1NC(=O)[C@@H]2C[C@H](C(=O)NCCCCCNC(=O)CS)[C@H](c3cccc(OCCO)c3)N2C1=O`, the cytotoxicity call is “inactive”.
Then `Clc1ccc2nc(Cl)cc(-c3ccccc3)c2c1`, with “inactive”.
As for `C[C@H](CO)N1C[C@H](C)[C@@H](CN(C)Cc2ccccc2)Oc2ccc(NS(=O)(=O)c3cn(C)cn3)cc2C1=O`, the cytotoxicity call was “inactive”.
Turning to `COc1ccc(/C=C/CN2CCC(C(=O)N[C@@H](c3ccc(F)cc3)c3ccc4ccccc4n3)CC2)cc1`, the cytotoxicity call is “active”.
Turning to `COc1cccc(-c2ccc3c(c2)O[C@@H](CN(C)C(=O)C2CCOCC2)[C@H](C)CN([C@@H](C)CO)S3(=O)=O)c1`, the cytotoxicity call was “inactive”.
Then `C[C@@H]1CCCCO[C@@H](CN(C)Cc2ccc(C(=O)O)cc2)[C@H](C)CN([C@H](C)CO)C(=O)c2cc(NC(=O)Nc3ccc(C(F)(F)F)cc3)ccc2O1`, with “inactive”; and `C[C@H]1CN([C@@H](C)CO)C(=O)c2cc(NC(=O)CCN3CCOCC3)ccc2O[C@@H]1CN(C)C(=O)Nc1ccc(F)cc1`, with “inactive”.
As for `CC(C)NC(=O)Nc1ccc2c(c1)C(=O)N([C@@H](C)CO)C[C@H](C)[C@@H](CN(C)C(=O)Nc1ccc(F)cc1)OCCCC[C@@H](C)O2`, the cytotoxicity call is “inactive”.
Regarding `Cc1ccc(S(=O)(=O)Nc2ccc3c(c2)C(=O)N([C@@H](C)CO)C[C@H](C)[C@@H](CN(C)C(=O)C2CCCCC2)OCCCC[C@H](C)O3)cc1`, the cytotoxicity call was “inactive”.
For the compound `Cc1noc(C)c1NC(=O)Nc1ccc2c(c1)C(=O)N([C@@H](C)CO)C[C@@H](C)[C@H](CN(C)Cc1ccccc1)OCCCC[C@H](C)O2`, the cytotoxicity call is “inactive”.
Consider `O=C(O)c1cc(N=Nc2ccc(S(=O)(=O)Nc3ccccn3)cc2)ccc1O`, for which the cytotoxicity call was “inactive”.
As for `C[n+]1cccc(C(=O)O)c1`, the cytotoxicity call is “inactive”.
As to `CCCNC(=O)N1C[C@]2(CN(C2)S(=O)(=O)c2ccccc2)c2c(n(c3cc(ccc23)OC)C)[C@H]1CO`, the cytotoxicity call was “active”.
Then `CCn1c(=S)[nH]c2ccccc21`, with “inactive”; and `C[C@@H]1CN([C@H](C)CO)C(=O)c2cc(NS(=O)(=O)c3ccccc3)ccc2O[C@@H](C)CCCCO[C@H]1CN(C)C(=O)C1CCCCC1`, with “inactive”; and `C[C@@H]1CN([C@H](C)CO)C(=O)Cc2cc(NC(=O)CCN3CCOCC3)ccc2O[C@H]1CN(C)S(=O)(=O)c1cccs1`, with “inactive”.
Turning to `CCCC#Cc1cnc2c(c1)C(=O)N([C@@H](C)CO)C[C@H](C)[C@H](CN(C)S(=O)(=O)c1cccc(OC)c1)O2`, the cytotoxicity call is “inactive”.
Turning to `C[C@@H]1CN([C@H](C)CO)C(=O)c2cc(NC(=O)Cc3cn(C)c4ccccc34)ccc2O[C@@H]1CN(C)Cc1ccc(Cl)c(Cl)c1`, the cytotoxicity call was “active”.
In the case of `CCSc1nc(-c2ccc(C)cc2)cc(C(F)(F)F)c1C#N`, the cytotoxicity call was “inactive”.
With `CNC(=O)[C@@H](c1ccccc1)N1CCc2cc(OC)c(OC)cc2[C@@H]1CCc1ccc(C(F)(F)F)cc1`, the cytotoxicity call was “inactive”.
Then `C[C@@H]1CCCCO[C@H](CN(C)C(=O)Nc2ccc(F)cc2)[C@@H](C)CN([C@@H](C)CO)C(=O)c2cc(NC(=O)NC3CCCCC3)ccc2O1`, with “inactive”; and `NCCc1c(C(=O)O)[nH]c2ccc(Br)cc12`, with “inactive”.
Then `CSc1nc(=O)c(CCO)c(C)[nH]1`, with “inactive”; and `C[C@H](CO)N1C[C@H](C)[C@H](CN(C)C(=O)CN(C)C)Oc2ncc(C#CC(C)(C)O)cc2C1=O`, with “inactive”.
Turning to `O=C(N/N=C/[C@H](O)[C@H](O)[C@@H](O)[C@@H](O)CO)c1ccccc1O`, the cytotoxicity call was “active”.
On to `CCNC(=O)[C@@H]1CCCN1C(=O)[C@H](CCCN=C(N)N)NC(=O)[C@H](CC(C)C)NC(=O)[C@@H](Cc1c[nH]c2ccccc12)NC(=O)[C@H](Cc1ccc(O)cc1)NC(=O)[C@H](CO)NC(=O)[C@H](Cc1c[nH]c2ccccc12)NC(=O)[C@H](Cc1c[nH]cn1)NC(=O)[C@@H]1CCC(=O)N1`, for which the cytotoxicity call is “inactive”.
Then `C[C@@H]1CN([C@@H](C)CO)C(=O)c2cc(C#CC3CCCC3)cnc2O[C@H]1CN(C)S(=O)(=O)c1cccc(F)c1`, with “active”; and `C[C@@H]1CN([C@@H](C)CO)C(=O)c2cc(NC(=O)Nc3ccccc3)ccc2O[C@@H](C)CCCCO[C@H]1CN(C)C(=O)OC(C)(C)C`, with “inactive”.
For the compound `C[C@H]1CN([C@@H](C)CO)C(=O)c2cc(C#CCN(C)C)cnc2O[C@H]1CN(C)S(C)(=O)=O`, the cytotoxicity call was “inactive”.
`C[C@@H]1CN([C@H](C)CO)C(=O)c2cc(NC(=O)NC3CCCCC3)ccc2O[C@@H](C)CCCCO[C@@H]1CN(C)C(=O)c1ccccc1`: the cytotoxicity call is “inactive”.
Turning to `Cc1ccc(S(=O)(=O)N[C@@H](Cc2ccccc2)C(=O)NCCn2cc(-c3cccc(/C=C/C(=O)NO)c3)nn2)cc1`, the cytotoxicity call is “inactive”.
As to `C[C@H]1COC(=O)[C@@H](Cc2ccc(F)cc2)CCC=CC[C@@H](CC(=O)N[C@@H](CO)Cc2ccccc2)C(=O)N1`, the cytotoxicity call was “inactive”.
With `C[C@@H]1CCCCO[C@H](CN(C)Cc2ccc(Cl)c(Cl)c2)[C@@H](C)CN([C@@H](C)CO)C(=O)c2cc(NC(=O)Nc3ccc(C(F)(F)F)cc3)ccc2O1`, the cytotoxicity call is “active”.
`COc1ccccc1C#Cc1cnc2c(c1)C(=O)N([C@H](C)CO)C[C@@H](C)[C@@H](CN(C)C(=O)CC1CC1)O2`: the cytotoxicity call is “inactive”.
Then `C[C@@H]1CN([C@@H](C)CO)C(=O)c2cccc(NC(=O)c3ccncc3)c2O[C@@H]1CN(C)Cc1ccc2c(c1)OCO2`, with “inactive”.
As for `C[C@@H]1CN([C@H](C)CO)C(=O)Cc2cc(NC(=O)Nc3cccc4ccccc34)ccc2O[C@@H]1CN(C)Cc1ccc(-c2ccccc2)cc1`, the cytotoxicity call was “inactive”.
Then `COc1ccc(S(=O)(=O)Nc2ccc3c(c2)C(=O)N([C@H](C)CO)C[C@H](C)[C@H](CN(C)S(=O)(=O)c2cccs2)O3)cc1`, with “inactive”; and `O=C(NC1=C(c2ccc(OC(F)(F)F)cc2)C(=O)c2ccccc2C1=O)c1ccc(Br)cc1`, with “inactive”.
Consider `O=S(=O)(NCCCCN(C/C=C/c1ccccc1)C/C=C/c1ccccc1)c1cccc2cnccc12`, for which the cytotoxicity call was “inactive”.
With `Cc1c(C)n2c3c(=O)n(C)c(=O)n(C)c3nc2n1CCN1CCOCC1`, the cytotoxicity call was “inactive”.
